This is an account of results in the supplement of paper PMC6555819.

What all share (test): PBM binding z-score (relative to random genomic background probes); higher = stronger binding; sequences stand for … in GC…GCGATTGACAGCGTAGAATGAAGG
The subject of assay [1] is FXR:RXRa (NR concentration 270 nM, RXRa partner concentration 90 nM). In a few lines:
(§1)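 Ligand-free nuclear receptor dimers were bound for 1 h to custom Agilent 4×180K protein-binding microarrays. Detection used antibodies against each partner (one per run). Binding z-scores rest on regression-normalized fluorescence, with random background probes as the reference.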

For assay [2], the system named is LXRa:RXRa (NR concentration 270 nM, RXRa partner concentration 90 nM). An outline of the steps: as §1
Assay [3] relates to LXRa homodimer (NR concentration 270 nM). In a few lines: as §1
Assay [4] has as its system LXRb:RXRa (NR concentration 270 nM, RXRa partner concentration 90 nM). In a few lines:
as §1

The subject of assay [5] is LXRb homodimer (NR concentration 270 nM). In a few lines:
as §1

Assay [6] deals with PPARa:RXRa (NR concentration 270 nM, RXRa partner concentration 90 nM). In a few lines:
as §1

Assay [7] relates to PPARg:RXRa (NR concentration 180 nM, RXRa partner concentration 90 nM). An outline of the steps: as §1
For assay [8], the system named is PPARg:RXRa 270nM:90nM, anti-RXR (NR concentration 270 nM, RXRa partner concentration 90 nM). In a few lines:
as §1

Assay [9] relates to PPARg:RXRa 30nM:10nM, anti-RXR (NR concentration 30 nM, RXRa partner concentration 10 nM). An outline of the steps: as §1
Assay [10] has as its system PPARg:RXRa 90nM:30nM, anti-RXR (NR concentration 90 nM, RXRa partner concentration 30 nM). An outline of the steps: as §1
Assay [11] concerns PPARg:RXRa DBDmut IVT, anti-RXR (DBD mutation: RXRa K156A/R161A, NR concentration 270 nM, RXRa partner concentration 90 nM). An outline of the steps: as §1
The subject of assay [12] is PPARg:RXRa IVT, anti-PPARg (NR concentration 270 nM, RXRa partner concentration 90 nM). In a few lines:
as §1

The subject of assay [13] is PPARg DBDmut:RXRa IVT, anti-PPARg (DBD mutation: PPARg1 K132A/R137A, NR concentration 270 nM, RXRa partner concentration 90 nM). An outline of the steps: as §1
Assay [14] concerns PPARg DBDmut IVT, anti-PPARg (DBD mutation: PPARg1 K132A/R137A, NR concentration 270 nM). An outline of the steps:
as §1

Assay [15] deals with PPARg homodimer (NR concentration 180 nM). In a few lines: as §1
For assay [16], the system named is PXR:RXRa (NR concentration 270 nM, RXRa partner concentration 90 nM). In a few lines: as §1
The subject of assay [17] is PXR homodimer (NR concentration 270 nM). In a few lines:
as §1

For assay [18], the system named is RARa:RXR (NR concentration 270 nM, RXRa partner concentration 90 nM). An outline of the steps: as §1
The subject of assay [19] is RARa homodimer (NR concentration 270 nM). In a few lines: as §1
The subject of assay [20] is RARb:RXRa (NR concentration 270 nM, RXRa partner concentration 90 nM). In a few lines: as §1

As to CCGAGTAGGTTATGGGGCAGTCAGGCAACGGTGA, the PBM binding z-score in assay [1] is 0.0419; in assay [2], 0.326; in assay [3], -0.0975; in assay [4] it was 0.378; in assay [5] it was -0.292; in [6], 1.76. The PBM binding z-score amounted to 2.58 in [7]; 3.74 in assay [8]; 1.39 in [9]; 3.3 in assay [10]; 2.72 in [11]; 3.05 in [12]. Further, the PBM binding z-score is -0.267 in [13]; -0.985 in assay [14]; 0.752 in assay [15]; -0.312 in [16]; 0.274 in assay [17]; -0.198 in [18]. In addition, the PBM binding z-score in assay [19] stood at 0.265; in assay [20] it was 0.933.

Turning to CCTAGTTGGTCAGGATGTCACACACCGGATATGA, the PBM binding z-score in assay [1] was -0.184; in assay [2], -0.0235; in assay [3] it was 0.256; in [4] it was 0.227; in [5], 0.348; in assay [6], 0.0864. Besides, the PBM binding z-score in assay [7] is 0.898; in assay [8], 0.76; in assay [9] it was -0.14; in assay [10], 0.424; in assay [11], 0.536; in [12] it was 1.16. The PBM binding z-score worked out at 0.182 in [13]; 0.583 in [14]; 1.42 in assay [15]; 0.0986 in assay [16]; 0.254 in [17]; 0.0158 in assay [18]. In addition, the PBM binding z-score in assay [19] was found to be 1.18; in [20], 0.798.

Turning to TGAATGAGGTTCAAGATCAGGGAACGTGGCGTCG, the PBM binding z-score was 0.995 in assay [1]; 0.96 in [2]; -0.757 in assay [3]; 0.185 in assay [4]; -0.0166 in assay [5]; 1.76 in assay [6]. The PBM binding z-score is 0.831 in assay [7]; 1.62 in assay [8]; 0.424 in assay [9]; 1.14 in [10]; -0.641 in assay [11]; 0.696 in assay [12]. Besides, the PBM binding z-score is 0.378 in [13]; 0.169 in assay [14]; -0.0825 in [15]; 0.583 in assay [16]; -0.309 in assay [17]; 0.775 in assay [18]. The figures for the PBM binding z-score in assay [19] and in [20] were 0.0432 and 1.17, respectively.

Take CCTTACGGGTCACGAGGTTATAGCCCGACGAGCG: the PBM binding z-score in assay [1] is 6.99; in assay [2], 4.42; in assay [3] it was 0.302; in assay [4] it was 3.77; in assay [5] it was -0.0981; in [6] it was 6.03. In addition, the PBM binding z-score in assay [7] turned out to be 7.34; in assay [8], 6.97; in [9], 3.33; in [10] it was 5.71; in assay [11], 3.74; in [12] it was 5.56. In addition, the PBM binding z-score in assay [13] is 0.959; in assay [14], 1.66; in assay [15] it was 3.14; in [16] it was 4.59; in assay [17] it was -0.00848; in [18] it was 6.27. Also, the PBM binding z-score in assay [19] turned out to be 0.153; in assay [20] it was 4.74.

Turning to AGTCAAAGTTCACTAGTTAACGTAAGATTCAGCT, the PBM binding z-score in [1] was determined as 5.06; in [2], 5.13; in assay [3] it was 2.97; in assay [4] it was 2.92; in assay [5], 1.03; in assay [6], 4.06. Moreover, the PBM binding z-score is 5.33 in assay [7]; 5.73 in assay [8]; 2.56 in assay [9]; 4.89 in [10]; 0.662 in assay [11]; 2.31 in [12]. Further, the PBM binding z-score in [13] came out at 1.15; in assay [14], 0.981; in [15], 2.52; in [16], 4.28; in [17] it was 3.24; in assay [18] it was 2.94. Moreover, the PBM binding z-score in assay [19] stood at 1.15; in [20], 4.76.

With TCATATAGGTAAATGATAGGTGAAAGTCCGATCT, the PBM binding z-score was determined as 1.32 in [1]; 1.17 in [2]; 0.558 in [3]; 1.22 in assay [4]; 0.404 in [5]; 1.74 in assay [6]. For the same sequence, the PBM binding z-score in assay [7] came to 1.51; in [8] it was 2.71; in assay [9], 3.76; in assay [10], 3.23; in assay [11], 3.92; in assay [12], 2.51. Besides, the PBM binding z-score in [13] is 1.28; in assay [14], 1.62; in assay [15], 1.19; in assay [16] it was 0.828; in assay [17], 0.487; in [18], 1.49. Moreover, the PBM binding z-score was found to be 1.16 in [19] and 0.612 in assay [20].
